Source: PubChem
An excerpt weighted towards active compounds, which were near 4.8% of everything screened.
SUMO Mot1 rescue: SUMOylation pathway inhibition by Mot1-301 growth rescue | S. cerevisiae Mot1-301 growth rescue, ATP luminescence, 38.5C; percent above DMSO median, 100 means doubled | growth rescue, % at 18.8 µM | actives 1% (n = 320,000);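 active means every valid replicate shows activation above 250% relative to neutral control wells; inactive means the rest, any valid replicate at or below 250%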;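 further: OY570 slx delta 5 strain wells were the positive control but not used for scaling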
AI-2 QS mod: modulates the Vibrio harveyi AI-2 quorum sensing system. Vibrio harveyi JMH597 AI-2 luminescence/OD600 ratio, 9 h; active compounds read low; strain lacks LuxN and CqsS sensors; 0 = neutral-control median. activity change, % at 7.5 µM. actives 0.4% (n = 300,000). AID 2094; in the data active means activity change below about -75%, passing the limit was not always enough; inconclusive means no clear call, values can overlap the other calls;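 further: luminescence divided by OD600 gain over 9 h not by final OD600 alone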
ALR inh: blocks human ALR sulfhydryl oxidase activity | actives 3.8% (n = 290,000) | inhibition, % (test concentration not listed) | purified ALR, DTT oxidation, H2O2 HRP-luminol luminescence;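 active means mean replicate inhibition above about 79%, with every replicate also reaching it, limit read from the data; inconclusive means only one of the two criteria met; inactive means mean below limit and not every replicate reaching it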
Target sequence (P55789 whole entry, looked up): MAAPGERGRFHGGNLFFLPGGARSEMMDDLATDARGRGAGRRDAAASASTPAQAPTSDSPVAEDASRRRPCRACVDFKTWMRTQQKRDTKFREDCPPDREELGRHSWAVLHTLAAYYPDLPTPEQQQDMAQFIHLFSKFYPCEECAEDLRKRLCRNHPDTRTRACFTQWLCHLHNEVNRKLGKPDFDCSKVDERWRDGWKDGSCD
HIF activator: HIF pathway transcriptional activation; U2OS HRE-luciferase reporter, luminescence; normalized: DMSO 0%, desferrioxamine 100%; activation, % at 7.5 µM (by protocol); actives 0.32% (n = 300,000); AID 1910;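 active means mean activation of at least 10% of the iron chelator positive control signal, with at least half of replicates also reaching 10%; inconclusive means mean and replicate majority disagree about reaching 10%; inactive means mean and most replicates under 10%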
* hit, by the source's call; ? = inconclusive; · = no result shown.

SMILES | SUMO Mot1 rescue | AI-2 QS mod | ALR inh | HIF activator
CCOC(=O)Cc1nnc(NC(=O)c2ccccc2OC)s1 | -16.3 | 6.8 | · | 0.1
COc1cc(O)sc1C=Nc1ccc(Cl)cc1 | 569.6 | -3.6 | 95.4* | 0.6
O=C(Nc1ccc(Nc2ccccc2)cc1)c1ccc(F)cc1 | 149.6 | -88.0* | 50.1 | 1.7
c1ccc(N2CCN(c3ccccc3)C2c2cccs2)cc1 | 6.6 | 0.4 | 98.8* | 1.1
C(=N\N(Cc1ccccc1)c1ccccc1)/c1cccnc1 | 622.3 | -7.5 | -16.5 | 0.1
CCN(CC)C(=O)Oc1ccc2oc(=O)cc(-c3cc4cccc(OC)c4o3)c2c1 | -1.4 | 6.9 | -0.4 | 0.0
Cc1nc(-n2[nH]c3c(c2=O)CCCC3)[nH]c(=O)c1Cc1ccccc1 | 62.7 | 131.7 | 5.7 | 12.5*
CCc1ccc2c(c1)C(c1ccc(N3CCOCC3)cc1)=NNC(c1ccncc1)=N2 | -13.2 | 16.5 | · | 3.1
Cc1ccc(C(=O)CCNc2ccc(Br)cc2)o1 | 13.2 | ? | 44.3 | 4.4
COc1ccc(NC(=O)Nc2ccc(CC(=O)O)cc2)cc1 | -4.3 | 12.1 | -9.6 | 27.1*
Fc1ccc(Br)cc1C1C=C(c2ccc(Br)cc2)Nc2ncnn21 (stereo unspecified) | -12.0 | -2.2 | 90.5* | 1.0
Cc1ccccc1OCCCC(=O)Nc1nccs1 | 9.4 | 10.8 | 93.9* | 0.7
CC(C)c1ccc(C(C(=O)NC2CCCCC2)N(C(=O)c2ccccn2)c2cccnc2)cc1 (stereo unspecified) | -11.6 | 25.6 | -14.9 | -1.6
O=[N+]([O-])c1cc(CN2CCN(c3cccc(C(F)(F)F)c3)CC2)c2cccnc2c1O | 53.9 | -96.9* | -18.7 | -0.1
O=C(Nc1nc2ccc(C(=O)N3CCCCC3)cc2s1)C1CCCCC1 | · | 19.6 | 9.4 | 0.4
N#Cc1cccc2cnccc12 | 329.1* | 31.5 | -3.3 | -23.9
O=C(c1cc(-c2ccc(O)cc2)on1)N1CCN(c2ccccc2)CC1 | 5.4 | 16.9 | 81.3* | 0.2
O=C(c1nc[nH]c1C(=O)N1CCN(c2ccccc2)CC1)N1CCN(c2ccccc2)CC1 | 0.1 | · | 93.4* | ·
OC[C@H]1OC(O)[C@H](O)[C@@H]1O (stereo partly specified) | 0.6 | · | -14.0 | ·
CCc1ccc(-c2nc(CN3CCC(C(=O)NCc4ccco4)CC3)c(C)o2)cc1 | -24.8 | 11.3 | -7.9 | -0.2
NC(=O)c1nsc(C(=O)N(CC(=O)NCc2ccccc2)c2ccc(F)cc2)c1N | 13.9 | 14.3 | 3.7 | 0.0
CCN(CC)CCNC(=O)C(=O)Nc1cc2c3c(c1)CCC(=O)N3CCC2 | -2.6 | -7.1 | -25.9 | 0.6
Cc1ccc(C)c(S(=O)(=O)Nc2ccc(O)c(C(=O)O)c2)c1 | 8.3 | 11.5 | 42.8 | -0.1
O=C1c2ccccc2C(Nc2ccccc2)N1c1cccnc1 (stereo unspecified) | -8.7 | 23.1 | -17.1 | -0.3
COc1ccc(C(=O)N/C(=C/c2cccs2)c2nc3ccccc3[nH]2)cc1OC | -8.0 | 4.3 | -9.8 | 0.1
SMILES | SUMO Mot1 rescue | AI-2 QS mod | ALR inh | HIF activator
CCOC(=O)C(C)Sc1ncnc2c1nnn2-c1ccc(F)cc1 (stereo unspecified) | 121.9 | 19.0 | 96.4* | 0.9
O=C(Cn1cnc2c(nnn2Cc2ccc(F)cc2)c1=O)Nc1ccc2c(c1)OCCO2 | -3.0 | 30.9 | -0.2 | -0.7
CCC1(c2ccccc2)NC(=O)N(CC(=O)NCc2ccc(F)cc2)C1=O (stereo unspecified) | -10.3 | -62.9 | · | -0.4
C/C(=N\NC(=O)c1ccc(NS(=O)(=O)c2cccs2)cc1)c1ccc(O)cc1O | -5.5 | -2.5 | 99.1* | 0.1
O=[N+]([O-])c1ccc(-c2cnc(NO)nc2)cc1 | -1.1 | 7.5 | 99.1* | 1.5
CCOC(=S)SCC(=O)Nc1nc(-c2ccc(Br)cc2)cs1 | 22.9 | 7.3 | 98.6* | 0.9
CN(CCOc1ccccc1)C(=O)c1ccc(Cl)c(S(=O)(=O)N2CCCCC2)c1 | -6.4 | · | -1.5 | ·
Oc1ccc(-c2cn3c(n2)SCC3)cc1 | -12.3 | 11.7 | 64.8 | -0.2
COC(=O)Nc1nnc(Cc2ccc(OC)cc2)s1 | 42.8 | 11.3 | · | 39.8*
c1ccc(N2CCOCCOCCOCCOCC2)cc1 | -13.2 | 10.2 | 99.2* | 0.5
Cc1nc([N+](=O)[O-])c(Br)n1CC(=O)c1ccc(Cl)cc1 | -26.5 | 10.6 | 97.2* | 1.0
Nc1nc(SCC(=O)c2ccc([N+](=O)[O-])cc2)n[nH]1 | -3.7 | 36.5 | 62.9 | 0.1
CCOc1ccc(N(C)S(=O)(=O)c2ccc(C)c(C(=O)N3CCN(Cc4ccc5c(c4)OCO5)CC3)c2)cc1 | 16.4 | · | -4.4 | ·
CCn1ncc(C2=NOC(C(=O)Nc3ccc4c(c3)OCO4)C2)c1C (stereo unspecified) | 398.0 | -0.7 | -28.3 | 110.2*
COc1ccc(CNC(=O)CS(=O)Cc2nc(-c3ccc(OC)c(OC)c3)oc2C)cc1 (stereo unspecified) | -7.3 | 11.9 | 98.9* | 0.0
COc1ccc(/C=N/NC(=O)CNC(=O)c2ccc3c(c2)OCCO3)cc1OC | 0.3 | 10.3 | -4.0 | -0.1
COc1ccc(Nc2nc3ccccc3n2C)cc1 | -5.0 | 4.6 | 76.5* | 1.5
O=C(O)c1cccc(N2C(=O)CSC2=S)c1 | -17.8 | -29.1 | 79.1* | 0.3
CC(=O)Nc1ccc(SCCN2CC[C@@H](O)CCC2=O)cc1 | -7.2 | · | 15.4 | ·
COC(=O)c1ccc(CN(c2ccc(C(=O)O)c(O)c2)S(=O)(=O)c2ccc(Cl)c([N+](=O)[O-])c2)cc1 | -35.3 | 28.2 | -1.0 | -0.6
O=C(c1ccc(Cl)s1)N1CCN(c2ccccc2)CC1 | 384.0 | 6.7 | 97.1* | ·
Cc1nn(-c2ccccc2)c(C)c1-c1cc(C(=O)N/N=C/c2cccnc2)[nH]n1 | -14.0 | 12.5 | -1.5 | 3.4
O=S(=O)(NC1CCN(S(=O)(=O)c2c(F)cccc2F)CC1)c1ccc2c(c1)OCCO2 | 10.7 | · | -2.6 | ·
CCOC(=O)/C(C#N)=C/c1ccc(OC(=O)c2ccccn2)cc1 | 40.0 | 13.6 | 97.5* | -0.1
CCN1CCN(C(=O)c2cc3cc(Cl)ccc3[nH]2)CC1 | 155.0 | -76.8* | 10.9 | -1.1
SMILES | SUMO Mot1 rescue | AI-2 QS mod | ALR inh | HIF activator
COc1ccc(CCN(Cc2cccs2)S(=O)(=O)c2ccc(C(=O)O)cc2)cc1OC | 6.3 | 19.6 | 93.8* | 0.0
Cc1ccc(-n2ncc3c2CC(C)(C)CC3NC(=O)c2c(C)noc2C)cc1 (stereo unspecified) | 4.6 | 8.2 | -9.2 | 0.1
CCN(CC)S(=O)(=O)c1ccc(N2CCCCC2)c(NC(=O)C2CCN(C(=O)c3ccc(F)cc3)CC2)c1 | -19.3 | 38.6 | -18.3 | 0.4
O=C(N/N=C/c1ccccc1)c1ccc(CN2C(=O)c3cccc4cccc2c34)cc1 | 1.6 | 16.3 | 5.1 | 0.2
CC(=O)NCCNC(=O)c1ccc(CSc2nc3ccccc3s2)cc1 | 248.2 | 26.8 | 99.2* | -1.7
Cc1ccc(S(=O)(=O)N2CCc3cc4c(cc3C2C)OCCCO4)cc1 (stereo unspecified) | 187.3 | 17.9 | -5.5 | -0.1
O=C(NCCCn1ccnc1)C(=O)NCC(c1ccco1)N1CCN(c2ccc(F)cc2)CC1 (stereo unspecified) | -0.4 | -8.9 | 98.2* | 0.3
Cc1ccc(NC(=O)CSc2nc(=O)n(CCN(C)C)c3c2CCCC3)cc1Cl | -25.9 | 2.9 | 98.1* | -0.4
